Measurements taken from PubChem BioAssay.
Calls of active or inactive are those of the source.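 How the source made its calls: active means mean duplicate potentiation above the buffer control mean plus 5 SD of buffer wells; inactive means the rest.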

These compounds were tested against Potassium voltage-gated channel subfamily KQT member 2 (Rattus norvegicus) (UniProt O88943) (assay: KCNQ2 thallium flux enhancement – KCNQ2-CHO-K1 cells, selectivity assay for KCNQ1 potentiator project (AID 493009;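 further: assay conditions were tuned for KCNQ1 rather than KCNQ2 modulators; signal is max minus min fluorescence divided by baseline after thallium stimulus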)). Settings: FluxOR thallium flux fluorescence, at 10 µM; active compounds read high, scaled: buffer 0, activator control 100.
Chain of Potassium voltage-gated channel subfamily KQT member 2 (Rattus norvegicus) (O88943 whole entry, looked up): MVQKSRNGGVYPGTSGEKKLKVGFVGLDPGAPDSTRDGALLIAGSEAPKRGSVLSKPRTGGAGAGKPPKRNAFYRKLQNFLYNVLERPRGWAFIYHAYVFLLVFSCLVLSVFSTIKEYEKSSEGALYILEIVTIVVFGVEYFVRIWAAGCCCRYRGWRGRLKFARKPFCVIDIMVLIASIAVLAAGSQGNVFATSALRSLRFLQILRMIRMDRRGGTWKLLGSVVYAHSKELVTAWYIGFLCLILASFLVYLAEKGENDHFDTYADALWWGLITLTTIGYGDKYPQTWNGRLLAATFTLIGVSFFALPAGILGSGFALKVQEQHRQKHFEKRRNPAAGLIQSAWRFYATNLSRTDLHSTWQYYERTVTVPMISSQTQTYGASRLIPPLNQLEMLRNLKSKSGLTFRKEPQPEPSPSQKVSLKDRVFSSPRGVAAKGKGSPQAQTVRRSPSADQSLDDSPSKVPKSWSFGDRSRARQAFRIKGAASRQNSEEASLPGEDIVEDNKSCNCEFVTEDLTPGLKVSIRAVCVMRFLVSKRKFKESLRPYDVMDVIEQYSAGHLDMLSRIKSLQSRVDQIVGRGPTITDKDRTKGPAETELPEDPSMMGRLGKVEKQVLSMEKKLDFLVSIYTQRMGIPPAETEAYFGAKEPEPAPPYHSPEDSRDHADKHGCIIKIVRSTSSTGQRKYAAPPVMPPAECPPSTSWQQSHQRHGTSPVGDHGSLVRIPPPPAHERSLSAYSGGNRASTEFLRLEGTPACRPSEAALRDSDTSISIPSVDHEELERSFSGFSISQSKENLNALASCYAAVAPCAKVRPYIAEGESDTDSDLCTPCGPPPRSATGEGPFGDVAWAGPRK
With `Fc1ccc2nc(Nc3nc4c(F)cc(F)cc4s3)sc2c1` the potentiation was 210% (active).
`N#Cc1ccccc1Oc1ccccc1C=O` was tested, and the potentiation was 160% (active).
For `O=C(NC(=S)Nc1ccccc1Cl)c1cncc(Br)c1`, the outcome was “inactive”.
For `COc1cccc(/C=N/Nc2snc(SC)c2C#N)c1O`, the outcome was “inactive”.
In the case of `Cc1c(/C=N\NC(=O)c2ccc(F)cc2)cnn1C`, the outcome is reported as “inactive”.
For `CSc1ccc(/C=N/n2c(Cc3ccc(Br)cc3)n[nH]c2=S)cc1`, the potentiation was 168% (active).
In the case of `O=C1CC(c2cccs2)Cc2nc(NC(=O)C3CC3)ncc21` (stereo not given), the outcome is reported as “inactive”.
In the case of `CCCn1c(N)c(C(=O)CSc2nc(C)nc3sc(C)c(C)c23)c(=O)[nH]c1=O`, the potentiation is reported as 194% (active).
With `COc1cccc(C(=O)NNC(=O)C(=O)Nc2ccc(C)c(Cl)c2)c1` the potentiation was 311% (active).
With `Cc1ccc(/C(O)=C/C(=O)C(=O)NC23CC4CC(CC(C4)C2)C3)cc1` the potentiation was 367% (active).
In the case of `CN1C(=O)C2(Oc3ccccc3C3CC(c4ccccc4)=NN32)c2ccccc21` (stereo not given), the outcome is reported as “inactive”.
With `N#C/C=C1/NC(=O)c2ccccc2S1` the potentiation was 166% (active).
In the case of `CCC1=NN(C(=O)c2ccc(Br)cc2)C(O)(c2ccccc2)C1` (stereo not given), the outcome is reported as “inactive”.
For `Fc1cccc2sc(Nc3nnc(-c4ccco4)o3)nc12`, the potentiation was 381% (active).
`COc1ccc(CNC(=O)CNC(C)c2ccc(F)cc2)cc1` (stereo not given) was tested, and the outcome was “inactive”.
`Cc1ccc2nc(C)cc(N/N=C/c3cccnc3)c2c1` was tested, and the outcome was “inactive”.
`O=C(Nc1nc(=O)c2ccccc2s1)c1ccc(F)cc1` was tested, and the potentiation was 152% (active).
With `CCCc1c(C)[nH]c2ccc(NC(C)=O)cc2c1=O` the outcome was “inactive”.
For `Cn1c(=NC(=O)c2ccco2)sc2cccc(F)c21`, the outcome was “inactive”.
In the case of `COc1ccccc1CNC(=O)COC(=O)c1nccnc1N`, the outcome is reported as “inactive”.
In the case of `CO/N=C/CC(=O)Nc1ccc(F)cc1F`, the outcome is reported as “inactive”.
In the case of `COc1cccc(NC(=O)c2cncs2)c1`, the outcome is reported as “inactive”.
With `Oc1c(N=NC(=S)Nc2ccccc2F)c2ccccc2n1Cc1ccccc1Cl` the potentiation was 210% (active).
For `Cn1cccc1/C=N/n1c(-c2ccc(C(C)(C)C)cc2)n[nH]c1=S`, the outcome was “inactive”.
`COc1ccc(CCNC(=O)c2ccc(N(C)S(=O)(=O)c3ccc(C)cc3)cc2)cc1OC` was tested, and the outcome was “inactive”.
For `O=S(=O)(Nc1ccccc1Cl)c1ccc(NS(=O)(=O)c2cccs2)cc1`, the outcome was “inactive”.
In the case of `CCSC(=S)c1c(C)[nH]n(-c2ccccc2)c1=O`, the potentiation is reported as 184% (active).
In the case of `CC1CCc2sc3nc(N4CCN(CCO)CC4)n4ncnc4c3c2C1` (stereo not given), the potentiation is reported as 500% (active).
With `COc1ccc(S(=O)(=O)N2CCCC(C(=O)O)C2)cc1` (stereo not given) the outcome was “inactive”.
With `CNC(=S)Nc1sc2c(c1C(=O)OC)CCC2` the potentiation was 287% (active).
With `CC1CCN(c2ncnc3ccccc23)CC1` the outcome was “inactive”.
For `CC(NC(=S)NC(=O)c1ccccc1Br)c1ccccc1` (stereo not given), the potentiation was 184% (active).
In the case of `CC(Sc1n[nH]c(N)n1)C(=O)NC1CCCCC1C` (stereo not given), the potentiation is reported as 172% (active).
For `O=C(NNC(=O)c1ccc(Cl)c(Cl)c1)c1ccncc1`, the outcome was “inactive”.
With `O=c1c2ccccc2nc(-c2ccc(Cl)c(Cl)c2)n1O` the potentiation was 558% (active).
`Cc1ccc(C)c(NS(=O)(=O)c2cc(C(=O)NCc3ccccn3)ccc2Cl)c1` was tested, and the outcome was “inactive”.
In the case of `CCN(C(=O)COC(=O)c1ccccc1Nc1cccc(C)c1C)C1CCS(=O)(=O)C1` (stereo not given), the outcome is reported as “inactive”.
With `CN=C1c2cc3cc(OC)ccc3n2CCN1Cc1ccccc1` the outcome was “inactive”.
`Cc1cccc(C(=O)Nc2ccccc2C(=O)NCc2cccnc2)c1` was tested, and the outcome was “inactive”.
In the case of `O=C(NCc1ccccc1)c1onc(CSc2ccc(F)cc2)c1C(=O)NCCCN1CCOCC1`, the outcome is reported as “inactive”.
